# What was measured:
# Test in all cases: PBM binding z-score (relative to random genomic background probes); higher = stronger binding; sequences stand for … in GC…GCGATTGACAGCGTAGAATGAAGG
# [1] = tested on: RARb homodimer (NR concentration 270 nM)
# Procedure, shortened: (§1)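 Ligand-free nuclear receptor dimers were bound for 1 h to custom Agilent 4×180K protein-binding microarrays. Detection used antibodies against each partner (one per run). Binding z-scores rest on regression-normalized fluorescence, with random background probes as the reference.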
# [2] = tested on: RARg:RXRa (NR concentration 270 nM, RXRa partner concentration 90 nM)
# Procedure, shortened: as §1
# [3] = tested on: RARg homodimer (NR concentration 270 nM)
# Procedure, shortened: as §1
# [4] = tested on: RXRa DBDmut IVT, anti-RXR (DBD mutation: RXRa K156A/R161A, NR concentration 90 nM)
# Procedure, shortened: as §1
# [5] = tested on: RXRa homodimer (NR concentration 180 nM)
# Procedure, shortened: as §1
# [6] = tested on: THRa:RXRa (NR concentration 90 nM, RXRa partner concentration 90 nM)
# Procedure, shortened: as §1
# [7] = tested on: THRa homodimer (NR concentration 90 nM)
# Procedure, shortened: as §1
# [8] = tested on: VDR homodimer (NR concentration 270 nM)
# Procedure, shortened: as §1
Sequence,PBM binding z-score [1],PBM binding z-score [2],PBM binding z-score [3],PBM binding z-score [4],PBM binding z-score [5],PBM binding z-score [6],PBM binding z-score [7],PBM binding z-score [8]
CGAACTAGGTCATGGACAGGACAGTGAATAGTAA,2.93,5.08,4.95,1.42,3.41,3.13,0.909,0.49
AGAATGATGTTATACGTAGATCAGGGAAGAAAGT,-0.0497,0.194,0.393,-0.231,-0.0318,-0.0993,-0.533,-0.17
TAGCATAGGTCATGGGCCAGTATACCACGCGAAC,3.37,5.5,4.93,0.253,5.71,2.67,-0.279,0.267
CCGACTGCGGCATAAGGTTACCATAAGCCAGCCC,0.92,0.306,0.391,0.104,0.766,2.11,1.49,-0.279
AGAACGACGGCACGCTGAGTTGATAGCAGAGTAG,-0.983,-0.171,-0.213,-0.569,-0.1,-0.601,-1.14,-0.198
AGAACGAGGGCAAGCTGAGTTGATAGCAGAGTAG,1.06,1.53,1.97,2.1,0.964,1.35,-0.471,1.36
GCAGACAGGTAAAACGCAGGTAACTCAGGGTGGC,0.258,-0.164,-0.43,-0.576,0.223,0.964,-0.354,-0.545
CCTTACGGGTCAAGGTCATAGCACGGGTGGTACG,4.87,6.23,6.45,2.02,7.01,4.18,3.42,3.71
TCTTGTAGATCAATAGTGGTTAAGAAAGTGCGCT,-0.161,-0.0273,-0.193,0.933,0.198,0.0334,-0.033,0.464
TAGCCTAGGTCATGCGGGCCTGTATAGTGTCGGC,2.91,3.78,4.07,0.686,2.87,3.03,1.05,-0.143
AATACAGGGTCATCGTAGACCAGAGTACGCACAG,3.31,5.66,5.19,3.73,6.72,3.67,1.24,4.03
GTACCAAGGTGAATAGGGCGTTGATGAGTAGGCG,1.21,1.13,0.952,-0.247,0.599,1.36,0.767,0.221
TTATCAAGGTGAGCTGAGGTCGTTGATCCAACTC,1.62,1.33,1.07,0.397,1.59,4.64,2.47,2.33
CCTAGCAGGCCAGGGTCACTTAAGCATTTCGCTT,2.51,2.93,2.28,0.27,3.13,2.67,0.864,1.25
AATACAGGGTCATCGTAGGGCAGAGTACGCACAG,3.67,6.04,5.73,3.64,7.22,4.59,1.42,3.02
GGAACGAGGGCCTTCGAGTTGATAGCATGGCGAT,-1.03,-0.45,-0.368,0.207,-0.125,0.262,-1.24,-0.335
CCTACCGGGCCATCAGGTCATTGATATCAACGTT,2.68,2.12,2.18,-0.283,1.28,3.19,3.37,1.78
ACTTACGGATCAACGAGGTTATAGCACGCGTATA,0.98,0.642,0.684,0.778,1.46,1.83,0.943,1.39
TAGCCTAGGTCATCCGGGCCAGTATAGTGTCGGC,3.17,4.1,4.53,1.24,2.96,3.16,1.16,1.42
CCGACTGGGGCAATGGTTACCATACTCAGTACGA,-0.241,-0.0332,0.28,-0.545,0.082,-0.548,-0.465,-0.489
ATCTCTAGGTACAGTTCAGTGAAAGATCGATAGA,0.899,0.55,0.987,1.95,0.449,0.634,0.0799,1.77
CCGACTGGGGCAAGGTTACCCTAACGCACAGCCA,1.51,0.945,1.06,-0.485,1.08,1.47,0.84,-0.188
CAAACTAGGTCACAGAGGCCAAAGTCCGTGCGTA,3.73,4.88,5.37,2.45,3.63,3.66,1.54,2.62
CCTACTGGGCCATTCAGAGGTGATTGATCATATG,0.207,0.611,0.223,-0.252,0.178,0.505,-0.356,-0.44
CCAGACAGCTGAAAGGTAACTCAGTCTGGTACGC,-0.175,-0.0986,-0.184,0.0606,0.212,0.0566,-0.51,-0.0523
CGTCAAAGTTCAACTAAGGTAAGGTAAAGCACGC,3.92,5.8,6.23,4.39,4.88,5.19,1.95,3.59
CCCACTGGGCCAAGGTCATTGATCAGTCAAAGCA,3.19,3.57,3.06,0.687,3.2,3.3,2.16,3.07
ACAGACAGGTGATGAAGGTAACTCATGCTATCAT,0.0338,0.394,0.615,-0.0265,0.382,0.149,-0.485,-0.456

# From the supplement of paper PMC6555819
